Records with an inconclusive call do not appear. Activity calls are given as the source filed them. Unless noted, calls follow the shape of the dose curve; as a rule, active = well fitted curve in the direction sought with a large enough effect in the repeat runs; inconclusive = weak or mixed curves; inactive = no such curve, though single readings can be large; an effect the other way counts as inactive or inconclusive.
Legend:
[1] = qHTS assay to identify aromatase inhibitors - cell viability counter screen (AID 743084);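 also: cells stimulated with testosterone during compound exposure; nearly all actives have a fitted effect of over 55% in size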
[2] = target: Aryl hydrocarbon receptor (Homo sapiens) (UniProt P35869); experiment: qHTS assay to identify small molecule that activate the aryl hydrocarbon receptor (AhR) signaling pathway (AID 743085);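 also: HG2L7.5c1 human HepG2 liver cells with stably integrated DRE-driven firefly reporter; series mostly up to about 70 µM; nearly all actives have a fitted effect of over 15% in size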
Chain of Aryl hydrocarbon receptor (Homo sapiens) (P35869 whole entry, looked up): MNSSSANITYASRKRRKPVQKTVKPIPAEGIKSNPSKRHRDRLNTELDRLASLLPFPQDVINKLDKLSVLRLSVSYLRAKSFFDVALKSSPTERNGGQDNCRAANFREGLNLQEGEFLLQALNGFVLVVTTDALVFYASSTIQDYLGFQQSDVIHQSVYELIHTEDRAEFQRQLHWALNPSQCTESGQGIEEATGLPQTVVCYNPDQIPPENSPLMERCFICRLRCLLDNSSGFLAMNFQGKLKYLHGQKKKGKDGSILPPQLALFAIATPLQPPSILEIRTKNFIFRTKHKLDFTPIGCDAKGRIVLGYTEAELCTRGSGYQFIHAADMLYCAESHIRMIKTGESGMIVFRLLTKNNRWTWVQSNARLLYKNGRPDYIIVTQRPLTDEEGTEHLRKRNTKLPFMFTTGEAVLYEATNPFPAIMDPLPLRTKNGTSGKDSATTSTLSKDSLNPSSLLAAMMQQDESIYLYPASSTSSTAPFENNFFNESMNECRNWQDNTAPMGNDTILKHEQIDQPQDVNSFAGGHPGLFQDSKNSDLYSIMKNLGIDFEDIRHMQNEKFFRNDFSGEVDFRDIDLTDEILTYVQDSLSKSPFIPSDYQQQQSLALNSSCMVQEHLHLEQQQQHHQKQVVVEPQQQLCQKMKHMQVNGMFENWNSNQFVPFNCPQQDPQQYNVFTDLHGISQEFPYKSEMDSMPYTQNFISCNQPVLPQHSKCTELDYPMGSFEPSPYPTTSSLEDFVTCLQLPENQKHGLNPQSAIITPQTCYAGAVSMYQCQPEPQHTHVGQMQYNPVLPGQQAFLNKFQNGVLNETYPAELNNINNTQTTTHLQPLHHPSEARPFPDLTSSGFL
Method in brief: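 Steps: seed HepG2-AhR-luc cells; allow 5 h at 37C; pin-transfer test compound or vehicle; incubate 24 h at 37C; add viability dye (30 min, 37C) and read fluorescence; add luciferase substrate (30 min, RT) and read luminescence.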

[3] = qHTS assay to identify small molecule that activate the aryl hydrocarbon receptor (AhR) signaling pathway - cell viability counter screen (AID 743086);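 also: HepG2 liver cells carrying the AhR DRE luciferase reporter; series mostly up to about 70 µM; nearly all actives have a fitted effect of over 45% in size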
Method in brief: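 HepG2-AhR-luc (HG2L7.5c1) cells, 4000/well, treated 24 h at 37 C with compound; viability measured as CellTiter-Fluor fluorescence after 30 min in the same wells as the luciferase read.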

[4] = target: Peroxisome proliferator-activated receptor gamma (Homo sapiens) (UniProt P37231); experiment: qHTS assay to identify small molecule agonists of the peroxisome proliferator-activated receptor gamma (PPARg) signaling pathway (AID 743094; active = well fitted activation curve with a large enough effect in the signal ratio in the repeat runs, not every such curve was filed as active; the % refers to the signal ratio)
Chain of Peroxisome proliferator-activated receptor gamma (Homo sapiens) (P37231 whole entry, looked up): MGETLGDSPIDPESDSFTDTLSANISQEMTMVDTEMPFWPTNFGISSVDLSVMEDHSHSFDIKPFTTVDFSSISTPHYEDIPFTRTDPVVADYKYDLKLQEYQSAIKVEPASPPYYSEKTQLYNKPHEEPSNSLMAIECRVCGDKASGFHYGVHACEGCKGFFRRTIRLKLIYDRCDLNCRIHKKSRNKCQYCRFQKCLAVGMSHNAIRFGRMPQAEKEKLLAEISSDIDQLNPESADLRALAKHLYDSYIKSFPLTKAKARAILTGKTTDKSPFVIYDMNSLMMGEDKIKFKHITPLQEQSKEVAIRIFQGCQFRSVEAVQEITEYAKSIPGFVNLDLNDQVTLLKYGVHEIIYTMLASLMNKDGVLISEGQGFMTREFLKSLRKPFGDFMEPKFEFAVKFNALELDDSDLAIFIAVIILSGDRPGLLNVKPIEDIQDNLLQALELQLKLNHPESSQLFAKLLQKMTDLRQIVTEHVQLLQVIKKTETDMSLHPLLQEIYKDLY
Method in brief: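 Agonism was assessed in a beta-lactamase reporter system, HEK293H cells with a stably integrated UAS-bla construct under PPARg control; the 17 h treatment at 37C preceded a 1 h room-temperature FRET substrate read.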

[5] = target: Peroxisome proliferator-activated receptor gamma (Homo sapiens) (UniProt P37231); experiment: qHTS assay to identify small molecule antagonists of the peroxisome proliferator-activated receptor gamma (PPARg) signaling pathway (AID 743191; calls by dose curve; also: series mostly up to about 63 µM; nearly all actives have a fitted effect of over 30% in size)
Method in brief: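 GeneBLAzer PPARg UAS-bla HEK293H cells, 5 h post-plating, exposed to compounds 17 h at 37C. LiveBLAzer B/G FRET substrate added for 1 h at room temperature; beta-lactamase reporter read by fluorescence intensity.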

[6] = qHTS assay to identify small molecule antagonists of the peroxisome proliferator-activated receptor gamma (PPARg) signaling pathway - cell viability counter screen (AID 743194); also: nearly all actives have a fitted effect of over 55% in size
Method in brief: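 Cytotoxicity counter screen in PPARg-bla HEK293H cells, same wells as reporter assay. Compounds plus 50 nM rosiglitazone (final) for 17 h at 37 C, then viability read by CellTiter-Glo luminescence.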

[7] = qHTS assay for small molecule agonists of the antioxidant response element (ARE) signaling pathway (AID 743202; active = well fitted activation curve with a large enough effect in the signal ratio in the repeat runs, not every such curve was filed as active; the % refers to the signal ratio)
Method in brief: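 HepG2 ARE-bla cells; 16 h treatment at 37 C; FRET-based beta-lactamase fluorescence read after 2 h substrate incubation at room temperature.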

[8] = qHTS assay for small molecule agonists of the antioxidant response element (ARE) signaling pathway - cell viability counter screen (AID 743203; calls by dose curve; also: nearly all actives have a fitted effect of over 55% in size)
Method in brief: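 ATP content via CellTiter-Glo luminescence served as the viability measure. Cells: ARE-bla HepG2, 2,000 per well. Exposure: 16 hrs, 37C/5% CO2.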

[9] = qHTS assay for small molecule activators of the heat shock response signaling pathway - cell viability counter screen (AID 743209); also: nearly all actives have a fitted effect of over 50% in size
Method in brief: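 Compounds dissolved in DMSO were added to overnight-plated HSE-bla HeLa cells and left 5 h at 37 C. Cell viability was quantified by luminescence using CellTiter-Glo.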

[10] = qHTS assay for small molecule activators of the heat shock response signaling pathway (AID 743210; active = well fitted activation curve with a large enough effect in the signal ratio in the repeat runs, with a control signal flat, not every such curve was filed as active; the % refers to the signal ratio;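 also: HeLa cells with beta-lactamase reporter driven by heat shock elements; series mostly up to about 63 µM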)
Method in brief: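 Following overnight attachment, HSE-bla HeLa cells received test compounds for 5 h at 37 C; beta-lactamase activity was then detected via FRET substrate fluorescence.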

[11] = qHTS assay to identify small molecule agonists of the peroxisome proliferator-activated receptor delta (PPARd) signaling pathway - cell viability counter screen (AID 743211); also: nearly all actives have a fitted effect of over 55% in size
Method in brief: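 Viability of GeneBLAzer PPARd UAS-bla HEK293H cells was assessed after 17 h compound incubation at 37C, using CellTiter-Glo reagent added after the reporter read and luminescence recorded 30 min later.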

[12] = target: Peroxisome proliferator-activated receptor delta (Homo sapiens) (UniProt Q03181); experiment: qHTS assay to identify small molecule agonists of the peroxisome proliferator-activated receptor delta (PPARd) signaling pathway (AID 743212; calls by dose curve)
Chain of Peroxisome proliferator-activated receptor delta (Homo sapiens) (Q03181 whole entry, looked up): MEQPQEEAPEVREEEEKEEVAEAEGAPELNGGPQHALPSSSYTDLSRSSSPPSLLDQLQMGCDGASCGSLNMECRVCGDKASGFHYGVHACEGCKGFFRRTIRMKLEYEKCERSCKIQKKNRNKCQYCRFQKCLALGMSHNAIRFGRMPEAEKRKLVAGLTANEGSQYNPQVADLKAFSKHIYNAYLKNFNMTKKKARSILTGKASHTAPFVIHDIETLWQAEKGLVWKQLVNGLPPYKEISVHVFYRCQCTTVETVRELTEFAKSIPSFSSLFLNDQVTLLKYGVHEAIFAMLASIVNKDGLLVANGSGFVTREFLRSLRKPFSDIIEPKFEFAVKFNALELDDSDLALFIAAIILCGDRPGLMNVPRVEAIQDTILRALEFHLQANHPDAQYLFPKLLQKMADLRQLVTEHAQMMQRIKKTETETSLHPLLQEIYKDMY
Method in brief: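 Tox21 library screened in GeneBLAzer PPARd UAS-bla HEK293H cells. After compound treatment at 37 C, a FRET-based beta-lactamase substrate was applied for 2 h and fluorescence recorded.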

[13] = qHTS assay to identify small molecule antagonists of the peroxisome proliferator-activated receptor delta (PPARd) signaling pathway - cell viability counter screen (AID 743213); also: nearly all actives have a fitted effect of over 50% in size
Method in brief: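 Same-well viability: cells pre-incubated 5 h, dosed with compound plus 300 nM L165041, kept 17 h at 37 C, FRET substrate 2 h RT, then CellTiter-Glo 30 min RT and luminescence.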

[14] = target: Peroxisome proliferator-activated receptor delta (Homo sapiens) (UniProt Q03181); experiment: qHTS assay to identify small molecule antagonists of the peroxisome proliferator-activated receptor delta (PPARd) signaling pathway (AID 743215; active = well fitted inhibition curve with a large enough effect in the signal ratio in the repeat runs, not every such curve was filed as active; the % refers to the signal ratio;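 also: cells stimulated with agonist L165041 at 300 nM final during compound exposure; series mostly up to about 62 µM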)
Method in brief: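 Here, a reporter line (HEK293H, beta-lactamase under a UAS) measures PPARd signaling. Compounds are tested against agonist L165041 at 300 nM final concentration over 17 h at 37 C, with fluorescence read after substrate.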

[15] = target: Bile acid receptor (Homo sapiens) (UniProt Q96RI1); experiment: qHTS assay to identify small molecule antagonists of the farnesoid-X-receptor (FXR) signaling pathway (AID 743217; active = well fitted inhibition curve with a large enough effect in the signal ratio in the repeat runs, not every such curve was filed as active; the % refers to the signal ratio)
Chain of Bile acid receptor (Homo sapiens) (Q96RI1 whole entry, looked up): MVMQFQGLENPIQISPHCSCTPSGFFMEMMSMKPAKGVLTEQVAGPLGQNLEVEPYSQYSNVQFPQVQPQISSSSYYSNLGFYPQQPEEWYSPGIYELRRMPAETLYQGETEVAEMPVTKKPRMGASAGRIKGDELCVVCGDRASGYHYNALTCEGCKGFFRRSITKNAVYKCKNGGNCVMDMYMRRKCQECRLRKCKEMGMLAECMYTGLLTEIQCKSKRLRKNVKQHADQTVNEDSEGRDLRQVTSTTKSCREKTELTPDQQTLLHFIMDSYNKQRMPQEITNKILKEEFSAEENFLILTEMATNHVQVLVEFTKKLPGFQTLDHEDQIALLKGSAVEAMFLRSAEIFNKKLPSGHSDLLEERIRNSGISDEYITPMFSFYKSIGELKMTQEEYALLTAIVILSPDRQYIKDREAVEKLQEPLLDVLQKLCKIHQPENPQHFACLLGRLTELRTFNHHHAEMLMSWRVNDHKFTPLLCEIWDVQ
Method in brief: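 Test compounds are pin-transferred onto FXR-bla HEK 293T cells, then chenodeoxycholic acid is added at 50 uM final. After 16 h at 37 °C, LiveBLAzer B/G substrate is applied for 2 h at room temperature and fluorescence read.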

[16] = qHTS assay to identify small molecule agonists of the farnesoid-X-receptor (FXR) signaling pathway - cell viability counter screen (AID 743218); also: nearly all actives have a fitted effect of over 45% in size
Method in brief: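 Quantitative HTS counter screen measuring ATP-based viability via CellTiter-Glo luminescence in HEK 293T cells carrying a UAS-driven beta-lactamase reporter, after 16 h compound exposure at 37 C.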

[17] = target: Bile acid receptor (Homo sapiens) (UniProt Q96RI1); experiment: qHTS assay to identify small molecule agonists of the farnesoid-X-receptor (FXR) signaling pathway (AID 743220; active = well fitted activation curve with a large enough effect in the signal ratio in the repeat runs, not every such curve was filed as active; the % refers to the signal ratio)
Method in brief: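 FXR-UAS-bla HEK 293T cells carrying a UAS-driven beta-lactamase reporter were plated for 5 h at 37C/5% CO2, then exposed to DMSO-dissolved Tox21 10K compounds for 16 h at 37C. A LiveBLAzer B/G FRET substrate was loaded for 2 h at room temperature before fluorescence reading.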

[18] = qHTS assay to identify small molecule antagonists of the farnesoid-X-receptor (FXR) signaling pathway - cell viability counter screen (AID 743221; active = well fitted cell-killing curve with a large enough effect in the repeat runs, not every such curve was filed as active; also: nearly all actives have a fitted effect of over 50% in size)
Method in brief: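 Quantitative HTS of the Tox21 10K library run in parallel with the beta-lactamase reporter read. HEK 293T cells carrying a UAS-driven bla reporter got compound and 50 uM CDCA (final) for 16 h; ATP-based luminescence followed.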

[19] = target: Vitamin D3 receptor (Homo sapiens) (UniProt P11473); experiment: qHTS assay to identify small molecule agonists of the vitamin D receptor (VDR) signaling pathway (AID 743222; calls by dose curve)
Chain of Vitamin D3 receptor (Homo sapiens) (P11473 whole entry, looked up): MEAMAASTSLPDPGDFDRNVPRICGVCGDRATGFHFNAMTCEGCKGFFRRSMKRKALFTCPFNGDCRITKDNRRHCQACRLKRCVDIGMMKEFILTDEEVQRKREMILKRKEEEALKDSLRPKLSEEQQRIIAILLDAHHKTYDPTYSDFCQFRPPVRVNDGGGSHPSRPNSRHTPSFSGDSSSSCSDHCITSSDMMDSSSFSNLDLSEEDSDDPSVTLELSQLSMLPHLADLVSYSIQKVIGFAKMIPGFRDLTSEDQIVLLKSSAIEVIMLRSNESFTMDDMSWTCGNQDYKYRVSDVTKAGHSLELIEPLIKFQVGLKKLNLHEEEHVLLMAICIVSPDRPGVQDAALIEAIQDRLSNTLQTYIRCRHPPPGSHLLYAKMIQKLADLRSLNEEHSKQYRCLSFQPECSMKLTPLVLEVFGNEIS
Method in brief: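 Tox21 cell reporter format: VDR-bla line, 16 h compound exposure in 5% CO2 at 37C, then fluorescence intensity after 2 h with LiveBLAzer B/G FRET substrate.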

[20] = target: Vitamin D3 receptor (Homo sapiens) (UniProt P11473); experiment: qHTS assay to identify small molecule antagonists of the vitamin D receptor (VDR) signaling pathway (AID 743223; active = well fitted inhibition curve with a large enough effect in the signal ratio in the repeat runs, not every such curve was filed as active; the % refers to the signal ratio)
Method in brief: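 Fluorescence from LiveBLAzer B/G FRET substrate, read after 2 h at room temperature, reflects beta-lactamase reporter activity in VDR-bla cells treated 16 h at 37C with compounds and agonist 1alpha,25-dihydroxyvitamin D3 (3 nM final).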

Measured: Potency

O=c1[nH]cc(F)c(=O)[nH]1
not listed: [20]
inactive: all other assays above

Nc1ccc(S(N)(=O)=O)cc1
not listed: [4] | [5] | [12] | [14] | [15] | [17] | [19] | [20]
inactive: all other assays above

CC1(C)S[C@@H]2[C@H](NC(=O)[C@H](N)c3ccccc3)C(=O)N2[C@H]1C(=O)O
not listed: [10] | [12] | [14] | [15] | [17] | [19] | [20]
inactive: all other assays above

CCCC[P+](CCCC)(CCCC)CCCC
not listed: [4] | [5] | [12] | [14] | [20]
inactive: all other assays above

O=C1c2c(O)cccc2Cc2cccc(O)c21
not listed: [5] | [7] | [14] | [19] | [20]
inactive: all other assays above

CNNCc1ccc(C(=O)NC(C)C)cc1
not listed: [4] | [5] | [12] | [14] | [15] | [17] | [20]
inactive: all other assays above

O=CC(=O)c1ccccc1
not listed: [5] | [9] | [10] | [15] | [17] | [19] | [20]
inactive: all other assays above

Cc1ncc([N+](=O)[O-])n1C
not listed: [4] | [5]
inactive: all other assays above

Source: PubChem BioAssay (Tox21)
